High-throughput results as filed in PubChem.
Hits are enriched below; roughly 4.6% of the tested compounds scored in any of these assays.
MARV entry inh – blocks Marburg virus binding to or entry into cells; Marburg virus pseudotyped entry inhibition, cell reporter; actives 1.8% (n = 300,000); Potency, µM (doses to about 37.8 µM), for the others: at the highest dose activity change, negative = inhibition, usual class: inhibitors; AID 540276; calls by dose curve; tested in HEK293 cells
VACV Venus inh – vaccinia inhibition (Venus reporter); Vaccinia virus Venus reporter expression, fluorescence; AID 720580; Potency, µM (top dose mostly 36.5 µM), for inactives: at the highest dose activity change, negative = inhibition, most hits filed as inhibitors; actives 0.46% (n = 330,000); calls by dose curve; tested in A549 cells; note: nearly all actives have a fitted effect of over 30% in size
Lassa entry inh – Lassa virus entry inhibition | Lassa virus pseudotype entry inhibition, cell reporter | Potency, µM (doses to about 37.9 µM), without a hit: top-dose activity change, negative = inhibition, hits mostly inhibitors | actives 1.2% (n = 300,000) | AID 540256; calls by dose curve; tested in HEK293 cells; note: nearly all actives have a fitted effect of over 50% in size
Vaccinia mCherry – inhibitors of vaccinia virus infection (mCherry reporter signal); actives 0.63% (n = 310,000); AID 720579; Potency, µM (doses to about 36.5 µM), for the others: at the highest dose activity change, negative = inhibition, actives largely listed as inhibitors; Vaccinia virus mCherry reporter infection, fluorescence; calls by dose curve; tested in A549 cells; note: nearly all actives have a fitted effect of over 35% in size
HCV inh – inhibitors of hepatitis C virus infection; Potency, µM (doses to about 41.8 µM), for inactives: at the top dose activity change, negative = inhibition, most hits filed as inhibitors; Huh7.5.1 HCVcc-Cre infection, luciferase reporter, 44 h; actives 3.4% (n = 340,000); AID 651820; active = well fitted inhibition curve with a large enough effect; inconclusive = small, poorly fitted or top-dose-only effect, or another doubt; inactive = no such curve, though single readings can be large or run the other way
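Cells (1,000/well) were plated 4 h before compound, then infected with HCVcc-Cre virus (~0.5 moi). After 44 h further culture, infection was read as luciferase luminescence following a 15 min substrate incubation at room temperature.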
Starred values were filed as active, the others as inactive; i = inactive; ? = inconclusive; nt = not tested or not shown; [ ] = remark or other dose. % is set by controls: 0 for no effect and ±100 for the full control effect; potency is the fitted concentration of half-maximal effect.

SMILES	MARV entry inh	VACV Venus inh	Lassa entry inh	Vaccinia mCherry	HCV inh
Cc1ccc(-n2ncc3c(N4CCN(Cc5ccccc5)CC4)ncnc32)cc1	nt	-7.8%	13.8%[46.1 µM]	-16.8%	nt
C[C@]12C=CC(=O)C=C1CC[C@@H]1C2=CC[C@]2(C)[C@@H](C(=O)CN3CCN(c4cc(N5CCCC5)nc(N5CCCC5)n4)CC3)CC[C@@H]12	5.62µM*	?	-25.0%	1µM*	-16.7%
CCN(CC)C(=O)Oc1ccc2oc(=O)cc(-c3cc4cccc(OC)c4o3)c2c1	?	-14.3%	?	-5.9%	11.2µM*
O=C(Cc1ccccc1)N/N=C/c1ccc([N+](=O)[O-])s1	?	?	?	nt	11.2µM*
Cc1nn(-c2ccccc2)c(Cl)c1C(=O)N1CCN(c2ncnc3c2cnn3-c2ccccc2)CC1	12.6µM*	?	12.6µM*	nt	2.24µM*
CCN1CC=C(c2c[nH]c3ccccc23)CC1	?	?	5.7%	?	10µM*
Cc1cn2c(=O)cc(COc3ccc(NC(=O)COc4ccccc4)cc3)nc2s1	22.9%[46.1 µM]	-7.4%	-3.9%[46.1 µM]	-0.6%	nt
COc1ccc(NC(C)C(=O)N/N=C/c2ccc([N+](=O)[O-])s2)cc1 (centres undefined)	-9.5%[46.1 µM]	12.6µM*	-10.6%	8.91µM*	?
CCCC[n+]1ccn(C2=C([O-])c3ccccc3C(=O)/C2=N\S(=O)(=O)c2ccccc2)c1	?	?	?	?	11.2µM*
Cc1cc(-n2c(C)cc(C(=O)CSc3ccc4c(c3)OCCO4)c2C)no1	?	-16.7%	?	-17.8%	-22.9%
CCOC(=O)N1CCC(NC(=O)CSCc2nc(-c3ccc(OC)cc3)oc2C)CC1	5.8%[46.1 µM]	-14.3%	-16.7%[46.1 µM]	i	?
COc1ccc(CN2C(=O)C(Cc3ccccc3)Nc3ncnc(N4CCN(c5ccccc5)CC4)c32)cc1 (centres undefined)	nt	-29.1%	nt	-22.2%	3.16µM*
CC(C)CC(=O)/C(=C\c1ccc(Cl)cc1Cl)n1cncn1	?	12.6µM*	0.581µM*	?	?
O=C(c1ccccc1)N1CCN(c2ncnc3c2cnn3-c2ccccc2)CC1	?	?	1.7%	-11.7%	10µM*
Cc1cc(C)cc(-n2ccn3c(CC(C)(C)CC(=O)O)nnc3c2=O)c1	?	-1.5%	-13.2%[46.1 µM]	-9.4%	nt
O=C(NCCCN1CCC(Cc2ccccc2)CC1)c1ccc2nc(N3CCOCC3)sc2c1	nt	nt	nt	nt	10µM*
COCCCNC(=O)c1cc(Sc2nnc(C)s2)nc2ccccc12	10.9%	-7.7%	-0.1%	i	-27.1%
Cc1ccc(CNC(=O)CCCc2ccccc2)cc1	11.3%[46.1 µM]	-2.3%	nt	-11.2%	-7.5%
Cc1ccc2cc(/C=N/NC(=O)[C@H]3C[C@@H]3c3ccccc3)c(Cl)nc2c1	4.0%	nt	0.0651µM*	nt	11.9%
COc1ccc(OC)c([C@@H](O)[C@H](C)N)c1	nt	-6.6%	nt	i	nt
COc1cccc2cc(-c3cc(=O)oc4ccc(OC(=O)N(C)C)cc34)oc12	-0.7%[46.1 µM]	-3.1%	16.5%[46.1 µM]	i	11.2µM*
Cc1cccc(NC(=O)C2CCCCN2S(=O)(=O)c2ccccc2)c1C (centres undefined)	nt	nt	nt	nt	-1.0%
CCn1c(=O)c([N+](=O)[O-])c(N2CCSCC2)c2ccccc21	?	?	-1.0%	?	14.1µM*
Cc1cc(-n2c(C)cc(C(=O)CCl)c2C)no1	2.82µM*	?	?	-28.3%	?
Cc1nn(-c2ccccc2)c(C)c1/C=N/n1c(-c2ccc(C(C)(C)C)cc2)n[nH]c1=S	-25.7%	-21.6%	0.112µM*	nt	?
SMILES	MARV entry inh	VACV Venus inh	Lassa entry inh	Vaccinia mCherry	HCV inh
COc1ccc(-c2noc(C3CCCN(C(=O)c4ccc(F)cc4)C3)n2)cc1 (centres undefined)	?	-3.0%	-0.3%[46.1 µM]	-2.9%	?
CC(C)NS(=O)(=O)c1ccc(OCC(=O)N2CCN(Cc3ccc4c(c3)OCO4)CC2)c(Cl)c1	?	-28.8%	?	?	11.2µM*
COc1ccccc1NC(=O)C1=C(C)Nc2nc(SCc3ccccc3Cl)nn2C1c1cccnc1 (centres undefined)	6.8%[46.1 µM]	?	3.5%[46.1 µM]	?	nt
Cc1ccc(C)c(N2CCN(C(=O)c3cccn4c(=O)c5sccc5nc34)CC2)c1	12.6µM*	-18.3%	?	i	?
COc1cccc(OCCN2CCN(c3ncnc4c3cnn4-c3ccccc3)CC2)c1	?	nt	-17.7%	nt	7.08µM*
COc1cc(OC)c(OC)cc1CN1CCCC(c2nc(C)ncc2-c2ccc(F)cc2)C1 (centres undefined)	nt	-13.6%	nt	-0.6%	nt
COc1ccc(-c2[nH]c(-c3ccccc3)nc2SCC(=O)Nc2nccs2)cc1	?	-21.6%	-10.1%	i	14.1µM*
Cc1ccccc1-[n+]1c(-c2ccccc2)cc(-c2ccccc2)cc1-c1ccccc1	nt	?	nt	-2.4%	?
COc1ccc(-c2cn3c(n2)sc2cc(C(=O)Nc4cccc(SC)c4)ccc23)cc1	nt	-8.5%	?	-9.8%	nt
COc1ccc2cc(C(=O)NCc3ccccc3CN3CCCC3)ccc2c1	nt	nt	nt	nt	7.08µM*
COC(=O)/C=c1\s/c(=C(/C#N)C(=O)N2CCCCC2)n(-c2ccccc2)c1=O	-33.1%	nt	nt	nt	nt
COc1ccc(C(=O)CN2CCN(c3cc(C)nc4ccccc34)CC2)cc1	nt	nt	nt	nt	10µM*
COc1cc2c(cc1NC(=O)c1cccc(Br)c1)CCCC2	-20.0%	-23.8%	-20.3%	-2.2%	7.08µM*
Cc1ccc(NC(=O)c2sc(Cl)nc2C)c(C)c1	1.2%	?	2.0%	11.2µM*	-1.4%
O=C(NCc1ccco1)c1ccc(C(=O)NCc2ccco2)cc1	-8.3%	-4.6%	1.2%	i	18.0%
O=[N+]([O-])c1cc(CN2CCN(c3cccc(C(F)(F)F)c3)CC2)c2cccnc2c1O	?	-22.9%	?	-20.0%	3.98µM*
O=C(CSC1=NC2(CCCCC2)N=C1c1ccccc1)Nc1ccc2c(c1)OCCO2	-1.9%	nt	4.0%	nt	11.2µM*
O=C(COc1ccc(S(=O)(=O)Nc2ccccc2)cc1)NCc1ccncc1	?	-15.5%	2.59µM*	-3.3%	2.7%
O=C(NN=Cc1ccc(N(CCCl)CCCl)cc1)c1cccnc1	5.62µM*	-4.1%	?	-16.3%	?
CCSc1nnc(NC(=O)c2cnccn2)s1	?	0.8%	21.4%	i	17.7%
Cc1ccsc1/C=N/NC(=O)C(O)c1ccccc1 (centres undefined)	nt	nt	nt	nt	7.1%
CCCC[C@@H](C)C[C@@H](C)C(=O)N(C)[C@@H](CC(C)C)C(=O)N[C@H](C(=O)N(C)[C@H](C(=O)N1C[C@@H](O)C[C@H]1C(=O)N1C(=O)C=C[C@@H]1C)C(C)C)C(C)OC(C)=O (some centres undefined)	nt	10µM*	nt	?	3.98µM*
CN(C)CC1CC/C(=C\c2ccc(O)cc2)C1=O (centres undefined)	?	-20.4%	11.2µM*	?	?
CCOC(=O)N/N=C/c1ccccc1-c1cc(OC)ccc1OC	-4.0%[14.2 µM]	nt	nt	nt	nt
